In the supplement of paper PMC6555819:

How the values were obtained:
Test in all cases: PBM binding z-score (relative to random genomic background probes); higher = stronger binding; sequences stand for … in GC…GCGATTGACAGCGTAGAATGAAGG
[1] = tested on: FXR:RXRa (NR concentration 270 nM, RXRa partner concentration 90 nM)
Procedure, shortened: (§1)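 Custom Agilent 4×180K protein-binding microarrays carried double-stranded probes. Their 34-nt variable regions held direct-repeat seeds, single-nucleotide variants, half-site ablations and random human genomic background sequences. Arrays were incubated 1 h with ligand-free nuclear receptor dimers in PBS pH 7.4, 2% milk, 0.02% Triton X-100, 1 mM DTT, 0.2 mg/mL BSA and 0.4 mg/ml salmon testes DNA. Antibodies against each partner (one per run) detected binding, and scanned fluorescence was regression-normalized. Binding z-scores use random background probes as reference.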

[2] = tested on: LXRa:RXRa (NR concentration 270 nM, RXRa partner concentration 90 nM)
Procedure, shortened: as §1

[3] = tested on: LXRa homodimer (NR concentration 270 nM)
Procedure, shortened: as §1

[4] = tested on: LXRb:RXRa (NR concentration 270 nM, RXRa partner concentration 90 nM)
Procedure, shortened: as §1

[5] = tested on: LXRb homodimer (NR concentration 270 nM)
Procedure, shortened: as §1

[6] = tested on: PPARa:RXRa (NR concentration 270 nM, RXRa partner concentration 90 nM)
Procedure, shortened: as §1

[7] = tested on: PPARg:RXRa (NR concentration 180 nM, RXRa partner concentration 90 nM)
Procedure, shortened: as §1

[8] = tested on: PPARg:RXRa 270nM:90nM, anti-RXR (NR concentration 270 nM, RXRa partner concentration 90 nM)
Procedure, shortened: as §1

[9] = tested on: PPARg:RXRa 30nM:10nM, anti-RXR (NR concentration 30 nM, RXRa partner concentration 10 nM)
Procedure, shortened: as §1

[10] = tested on: PPARg:RXRa 90nM:30nM, anti-RXR (NR concentration 90 nM, RXRa partner concentration 30 nM)
Procedure, shortened: as §1

Sequence	PBM binding z-score [1]	PBM binding z-score [2]	PBM binding z-score [3]	PBM binding z-score [4]	PBM binding z-score [5]	PBM binding z-score [6]	PBM binding z-score [7]	PBM binding z-score [8]	PBM binding z-score [9]	PBM binding z-score [10]
GCGACTGGGTCAAAGCAGGTTACCATAAGGTTGG	3.12	3.67	-0.265	2.21	-0.807	4.27	4.75	4.75	2.08	3.49
GCATATAGGTAATAAAAGGTGAAAGTCCGATTGT	1.12	4.97	0.418	1.97	-0.165	2.47	1.65	2.12	0.664	1.72
AATACAGGGGCACTAGGCCAGAGTAGGTACGAAT	-0.0916	0.117	-0.197	0.693	-0.000441	1.5	2.84	2.51	0.512	1.26
CGTCCAAGGTCAAAGCTCAGTGAAGAGATGACGG	7.32	5.36	0.938	3.83	0.937	5.37	4.98	5.4	2.13	4.12
GCATATAGGTAATACAAGGTGGAAGTCCGATTGT	0.184	0.265	-0.224	-0.272	-0.619	0.775	0.978	0.953	0.435	0.586
CCGAGTACGTTATGGGGCATTCAGGCAACGGTGA	-0.345	-0.442	-0.712	-0.213	-0.602	-0.079	0.408	-0.152	-0.465	-0.83
CCGAATGGGGCAAGGTTACCATAACGCACAGCCA	0.248	0.895	-0.0673	0.899	-0.855	1.48	1.51	1.71	0.272	1.08
ATACCAAGGTGATCGTGAGGTAGTTGATACTAAC	0.206	-0.121	-0.314	-0.148	-0.349	0.00448	0.267	-0.218	-0.0247	-0.173
CCTAGTTGGTCCAGGTCACACACGCTATAGGTAC	1.93	2.22	1.52	2.41	0.771	2.58	1.47	1.46	0.532	1.01
TCGAGAAGGTTAGTCGGGGCATTCAGCCAACATA	0.663	0.631	-0.271	0.863	-0.323	1.32	0.00646	1.2	1.72	1.33
CGAACTAGGTCAGAACAGGATAGTGAAGGATGAT	1.16	0.877	-0.252	0.463	-0.465	3.33	5.21	4.24	1.75	3.34
AGAATGAGGTTATGATCAGGGAAACAGAATACAT	1.66	1.52	-0.0293	1.41	-0.275	2.83	1.86	1.65	1.17	1.03
ATATGTAGGTTAGCTGGGGTGATTCAGACTAGGC	2.08	0.979	0.289	1.32	0.553	2.85	3.26	2.89	0.853	1.94
TAGCCTAGGTCATGAGCCAGTATACCACGCGAAC	4.38	3.4	0.262	2.43	0.0464	3.93	3.35	2.98	0.892	2.05
ACAGACACGTGATGAAGGTAACTCAGGCTATCAT	0.135	0.0254	-0.272	0.133	-0.0548	-0.111	0.787	-0.012	0.0893	-0.0553
TGAATGAGGTTGAAGATCAGGGAACGTGGCGTCG	0.0849	0.195	-0.576	-0.271	0.232	0.989	1.11	2.33	0.813	1.97
ACTTACGGGTCAACGAGGTTATAGCACGCGTATA	6.51	5.39	0.989	4.36	0.794	5.52	5.71	5.48	2.87	4.14
ATATGTAGGCTAAGGGTCATTCAGGTTGGTTCGC	3.79	3.76	1.84	3.73	1.39	6.17	10.2	8.9	9.28	9.65
GCTAGCAGGCCATTTGGATCACTCAATGACGGGC	-0.129	-0.387	-0.841	-0.881	-0.721	-0.45	0.511	-0.386	-0.566	-0.739
CATAGCAGGCCAGGGTCACTCAAGCATTTCGCTT	2.42	1.71	-0.165	2.2	0.0433	3.42	1.88	2.27	0.29	1.54
CAAACTAGGTCTCAGAGGTCAAAGTCCGTGCGTA	4.78	5.2	5.13	4.97	1.8	5.18	4.67	5.17	2.69	4.41
CCTCGGAGGACAACAGGAGTTCAGAGCTGCCAGA	0.094	0.777	1.72	-0.123	-0.822	0.00336	0.0297	-0.913	-1.16	-1.11
CCTAACGGGTCACTGACAGGTTATAGCATTTGGA	4.16	3.46	0.268	2.65	-0.0444	4.42	3.07	3.01	0.84	1.88
